Results: the supplement of paper PMC10849652
Targets with a hit are over-represented here; the source holds about 7,900 in all. About 0.6% of all pairs of compound and target were hits.

Columns and labels:
Experiment in all cases: log2 fold change, soluble protein after heating vs DMSO (PISA); higher = thermal stabilisation; K562 cells, 10 uM, 30 min; active = over 0.2 and 3.5 SD of the protein, either way, in both replicates (recomputed)
[1] = compound: CN1CCN(CCOc2cc(OC3CCOCC3)c3c(Nc4c(Cl)ccc5c4OCO5)ncnc3c2)CC1 [saracatinib]
How it was run: (§1)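 Soluble protein was quantified by TMTpro 16plex LC-MS/MS after channel sums were equalised. It was obtained as the supernatant after 21,000xg for 90 min from pooled aliquots of K562 cells (2×10^6 cells/mL, 10 μM compound, 30 min) heated for 3 min across 48°C-58°C and extracted in PBS with 0.5% NP-40 at 4°C. Thermal stability values are relative to control samples and come from duplicates. They are given as log2 fold changes.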

[2] = compound: CN1CCN(c2nc(C3=C(c4c[nH]c5ccccc45)C(=O)NC3=O)c3ccccc3n2)CC1 [sotrastaurin]
How it was run: as §1

[3] = compound: CN1CC[C@H](c2c(O)cc(O)c3c(=O)cc(-c4ccccc4Cl)oc23)[C@H](O)C1 [alvocidib]
How it was run: as §1

[4] = compound: CN1CCc2c(c3ccccc3n2Cc2ccc(C(=O)NO)cc2)C1 [Tubastatin A]
How it was run: as §1

[5] = compound: CNC(=O)C1=CC=CC=C1NC2=NC(=NC=C2Cl)NC3=C(C=C(C=C3)N4CCOCC4)OC
How it was run: as §1

[6] = compound: CNC(=O)c1ccc(Nc2ncc(C(F)(F)F)c(NCc3nccnc3N(C)S(C)(=O)=O)n2)cc1 [defactinib]
How it was run: as §1

[7] = compound: CNCc1ccc(-c2[nH]c3cc(F)cc4c3c2CCNC4=O)cc1 [rucaparib]
How it was run: as §1

[8] = compound: CNc1nc(-c2ccc3c(N)n[nH]c3c2)cc(N2C[C@@H](C(=O)NC3CCCCC3)CC[C@H]2C)n1
How it was run: as §1

[9] = compound: COC(=O)N[C@@H](C)CNc1nccc(-c2cn(C(C)C)nc2-c2cc(Cl)cc(NS(C)(=O)=O)c2F)n1 [encorafenib]
How it was run: as §1

[10] = compound: COC(=O)[C@H](CCSC)NC(=O)C1=C(C=C(C=C1)NC[C@H](CS)N)C2=CC=CC=C2
How it was run: as §1

[11] = compound: COC1=CC=C(C=C1)CN2C=CC3=C2C=C(C=C3)C(=O)NO
How it was run: as §1

[12] = compound: CON(C)C(=O)N1N=C(c2cc(F)ccc2F)S[C@@]1(CCCN)c1ccccc1 [filanesib]
How it was run: as §1

[13] = compound: CO[C@H]1C[C@@H]2CC[C@@H](C)[C@@](O)(O2)C(=O)C(=O)N2CCCC[C@H]2C(=O)O[C@H]([C@H](C)C[C@@H]2CC[C@H](n3cnnn3)[C@H](OC)C2)CC(=O)[C@H](C)/C=C(\C)[C@@H](O)[C@@H](OC)C(=O)[C@H](C)C[C@H](C)/C=C/C=C/C=C/1C [zotarolimus]
How it was run: as §1

[14] = compound: COc1cc(C(=O)O)ccc1NC(=O)[C@@H]1N[C@@H](CC(C)(C)C)[C@](C#N)(c2ccc(Cl)cc2F)[C@H]1c1cccc(Cl)c1F [idasanutlin]
How it was run: as §1

[15] = compound: COc1cc(Nc2ncc3c(n2)-c2ccc(Cl)cc2C(c2c(F)cccc2OC)=NC3)ccc1C(=O)O [alisertib]
How it was run: as §1

[16] = compound: COc1cc2nc(-c3cc(F)ccc3O)nc(N[C@@H]3CNC[C@H]3C(C)(C)O)c2cc1OC
How it was run: as §1

[17] = compound: COc1cc2ncnc(Nc3ccc(F)c(Cl)c3)c2cc1OCCCN1CCOCC1 [gefitinib]
How it was run: as §1

[18] = compound: COc1cccc2cc(-c3nc([C@H]4CC[C@H](C(=O)O)CC4)n4ncnc(N)c34)[nH]c12
How it was run: as §1

[19] = compound: CS(=O)(=O)CCNCc1ccc(-c2ccc3ncnc(Nc4ccc(OCc5cccc(F)c5)c(Cl)c4)c3c2)o1 [lapatinib]
How it was run: as §1

[20] = compound: CS(=O)(=O)N1CCN(Cc2cc3nc(-c4cccc5[nH]ncc45)nc(N4CCOCC4)c3s2)CC1 [pictilisib]
How it was run: as §1

UniProt P35520, sequence (P35520 whole entry, looked up): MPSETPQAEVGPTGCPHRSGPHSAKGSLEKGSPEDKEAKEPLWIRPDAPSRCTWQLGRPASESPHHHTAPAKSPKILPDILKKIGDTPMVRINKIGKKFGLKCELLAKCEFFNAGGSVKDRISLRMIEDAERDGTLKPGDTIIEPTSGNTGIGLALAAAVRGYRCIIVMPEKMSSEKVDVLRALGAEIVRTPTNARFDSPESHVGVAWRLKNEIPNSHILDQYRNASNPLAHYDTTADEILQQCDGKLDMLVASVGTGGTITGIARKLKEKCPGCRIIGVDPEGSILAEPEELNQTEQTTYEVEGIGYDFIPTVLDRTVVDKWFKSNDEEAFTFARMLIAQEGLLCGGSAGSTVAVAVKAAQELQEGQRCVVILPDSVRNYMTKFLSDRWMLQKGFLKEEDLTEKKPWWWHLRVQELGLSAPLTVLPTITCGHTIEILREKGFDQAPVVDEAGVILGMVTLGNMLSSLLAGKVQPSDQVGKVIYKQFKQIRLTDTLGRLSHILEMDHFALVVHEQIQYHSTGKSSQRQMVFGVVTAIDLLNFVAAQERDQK
UniProt Q8NHZ8, sequence (Q8NHZ8 whole entry, looked up): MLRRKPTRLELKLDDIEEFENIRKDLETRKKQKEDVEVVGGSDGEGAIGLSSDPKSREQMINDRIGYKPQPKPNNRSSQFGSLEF
UniProt P48730, sequence (P48730 whole entry, looked up): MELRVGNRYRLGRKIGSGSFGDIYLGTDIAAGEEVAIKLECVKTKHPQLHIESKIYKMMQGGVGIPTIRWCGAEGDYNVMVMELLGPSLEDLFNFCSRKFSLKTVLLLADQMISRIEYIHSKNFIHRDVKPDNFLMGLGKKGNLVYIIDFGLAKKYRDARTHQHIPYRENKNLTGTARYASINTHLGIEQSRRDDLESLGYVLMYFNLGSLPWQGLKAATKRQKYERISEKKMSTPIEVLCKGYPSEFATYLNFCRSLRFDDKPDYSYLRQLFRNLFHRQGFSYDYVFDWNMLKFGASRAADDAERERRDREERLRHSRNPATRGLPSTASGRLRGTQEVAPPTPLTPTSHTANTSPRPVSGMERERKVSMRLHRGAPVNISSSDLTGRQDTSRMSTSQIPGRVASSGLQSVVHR
UniProt P46109, sequence (P46109 whole entry, looked up): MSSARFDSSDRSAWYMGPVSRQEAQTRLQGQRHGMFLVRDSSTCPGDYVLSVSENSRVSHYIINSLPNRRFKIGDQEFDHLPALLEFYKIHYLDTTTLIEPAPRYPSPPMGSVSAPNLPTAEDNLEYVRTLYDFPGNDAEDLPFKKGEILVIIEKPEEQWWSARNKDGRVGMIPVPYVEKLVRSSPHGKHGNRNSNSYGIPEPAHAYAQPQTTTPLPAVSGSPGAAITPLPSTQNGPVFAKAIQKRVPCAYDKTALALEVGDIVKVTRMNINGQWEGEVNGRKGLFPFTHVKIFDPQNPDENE
UniProt O75208, sequence (O75208 whole entry, looked up): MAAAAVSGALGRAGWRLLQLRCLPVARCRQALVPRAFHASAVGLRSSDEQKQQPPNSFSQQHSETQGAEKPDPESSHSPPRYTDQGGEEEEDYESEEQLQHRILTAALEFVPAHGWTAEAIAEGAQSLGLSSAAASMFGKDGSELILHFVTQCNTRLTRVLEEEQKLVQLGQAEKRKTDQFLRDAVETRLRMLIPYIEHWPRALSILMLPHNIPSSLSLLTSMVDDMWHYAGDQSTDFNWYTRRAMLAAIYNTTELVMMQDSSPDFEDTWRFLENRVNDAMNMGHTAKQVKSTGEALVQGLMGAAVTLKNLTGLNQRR
UniProt Q6NZI2, sequence (Q6NZI2 whole entry, looked up): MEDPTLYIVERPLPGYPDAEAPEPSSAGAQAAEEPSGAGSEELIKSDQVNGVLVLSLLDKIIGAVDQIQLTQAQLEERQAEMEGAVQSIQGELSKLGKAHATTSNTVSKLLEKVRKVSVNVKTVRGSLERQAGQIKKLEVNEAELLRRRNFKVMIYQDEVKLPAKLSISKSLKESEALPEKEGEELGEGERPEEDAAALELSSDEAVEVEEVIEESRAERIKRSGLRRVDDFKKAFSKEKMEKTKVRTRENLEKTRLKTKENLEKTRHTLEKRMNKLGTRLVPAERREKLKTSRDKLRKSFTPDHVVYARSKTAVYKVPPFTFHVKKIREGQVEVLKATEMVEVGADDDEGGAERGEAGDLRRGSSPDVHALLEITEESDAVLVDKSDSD
UniProt P16152, sequence (P16152 whole entry, looked up): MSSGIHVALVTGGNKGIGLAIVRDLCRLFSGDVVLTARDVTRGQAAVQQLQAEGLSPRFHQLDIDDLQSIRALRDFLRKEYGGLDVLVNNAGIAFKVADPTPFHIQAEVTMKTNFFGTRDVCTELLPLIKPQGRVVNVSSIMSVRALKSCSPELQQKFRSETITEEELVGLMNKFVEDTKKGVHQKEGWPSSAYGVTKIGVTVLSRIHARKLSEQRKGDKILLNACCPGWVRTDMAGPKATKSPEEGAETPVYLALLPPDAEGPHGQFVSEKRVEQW
UniProt Q12873, sequence (Q12873 whole entry, looked up): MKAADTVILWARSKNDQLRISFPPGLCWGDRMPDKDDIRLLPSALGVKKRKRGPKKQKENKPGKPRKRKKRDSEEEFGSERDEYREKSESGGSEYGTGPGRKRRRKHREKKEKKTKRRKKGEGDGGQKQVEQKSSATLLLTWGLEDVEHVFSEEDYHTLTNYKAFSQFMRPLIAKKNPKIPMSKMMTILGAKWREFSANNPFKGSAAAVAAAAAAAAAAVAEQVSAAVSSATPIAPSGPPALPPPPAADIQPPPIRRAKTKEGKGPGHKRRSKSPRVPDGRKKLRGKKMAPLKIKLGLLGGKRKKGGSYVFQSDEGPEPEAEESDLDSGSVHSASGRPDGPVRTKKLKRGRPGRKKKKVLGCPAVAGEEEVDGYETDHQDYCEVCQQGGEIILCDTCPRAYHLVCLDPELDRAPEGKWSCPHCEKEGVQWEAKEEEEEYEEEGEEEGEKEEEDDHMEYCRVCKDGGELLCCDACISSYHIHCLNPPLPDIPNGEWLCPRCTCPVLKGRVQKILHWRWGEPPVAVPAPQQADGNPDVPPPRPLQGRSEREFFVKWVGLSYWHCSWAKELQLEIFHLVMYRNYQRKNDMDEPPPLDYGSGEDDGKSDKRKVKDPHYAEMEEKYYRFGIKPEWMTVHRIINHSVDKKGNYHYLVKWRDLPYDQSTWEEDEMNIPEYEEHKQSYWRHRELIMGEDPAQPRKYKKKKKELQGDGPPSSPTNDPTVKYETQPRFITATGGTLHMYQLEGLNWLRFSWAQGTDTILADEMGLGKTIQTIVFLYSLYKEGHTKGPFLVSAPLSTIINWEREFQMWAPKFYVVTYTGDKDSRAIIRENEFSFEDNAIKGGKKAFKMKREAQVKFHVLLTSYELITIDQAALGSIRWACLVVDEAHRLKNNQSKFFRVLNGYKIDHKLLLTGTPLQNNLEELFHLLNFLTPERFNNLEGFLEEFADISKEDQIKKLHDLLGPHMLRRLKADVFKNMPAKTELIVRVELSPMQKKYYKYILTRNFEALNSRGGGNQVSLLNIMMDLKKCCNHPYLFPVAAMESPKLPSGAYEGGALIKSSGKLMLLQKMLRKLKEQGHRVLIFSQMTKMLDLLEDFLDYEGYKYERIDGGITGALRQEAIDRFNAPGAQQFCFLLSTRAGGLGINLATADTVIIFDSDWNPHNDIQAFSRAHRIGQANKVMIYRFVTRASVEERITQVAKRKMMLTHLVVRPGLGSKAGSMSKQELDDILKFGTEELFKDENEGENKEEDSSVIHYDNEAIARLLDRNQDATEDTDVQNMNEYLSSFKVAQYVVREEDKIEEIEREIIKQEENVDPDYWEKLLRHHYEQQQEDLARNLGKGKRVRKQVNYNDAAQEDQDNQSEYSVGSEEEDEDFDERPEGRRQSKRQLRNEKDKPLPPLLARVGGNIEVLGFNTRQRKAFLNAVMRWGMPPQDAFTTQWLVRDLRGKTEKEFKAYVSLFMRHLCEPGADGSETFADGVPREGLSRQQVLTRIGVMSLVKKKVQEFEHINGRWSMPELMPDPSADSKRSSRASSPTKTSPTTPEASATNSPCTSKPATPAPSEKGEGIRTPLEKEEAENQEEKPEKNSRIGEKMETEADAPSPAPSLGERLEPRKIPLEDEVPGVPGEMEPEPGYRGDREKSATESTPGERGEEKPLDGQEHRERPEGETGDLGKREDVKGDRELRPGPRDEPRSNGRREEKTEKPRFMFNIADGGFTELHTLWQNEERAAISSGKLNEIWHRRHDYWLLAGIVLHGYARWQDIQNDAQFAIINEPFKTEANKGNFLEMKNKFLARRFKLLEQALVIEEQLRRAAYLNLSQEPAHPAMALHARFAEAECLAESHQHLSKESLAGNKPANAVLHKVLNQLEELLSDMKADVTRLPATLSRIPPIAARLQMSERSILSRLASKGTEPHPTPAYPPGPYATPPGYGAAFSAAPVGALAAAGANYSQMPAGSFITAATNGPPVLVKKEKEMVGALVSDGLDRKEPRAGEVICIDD
UniProt P68400, sequence (P68400 whole entry, looked up): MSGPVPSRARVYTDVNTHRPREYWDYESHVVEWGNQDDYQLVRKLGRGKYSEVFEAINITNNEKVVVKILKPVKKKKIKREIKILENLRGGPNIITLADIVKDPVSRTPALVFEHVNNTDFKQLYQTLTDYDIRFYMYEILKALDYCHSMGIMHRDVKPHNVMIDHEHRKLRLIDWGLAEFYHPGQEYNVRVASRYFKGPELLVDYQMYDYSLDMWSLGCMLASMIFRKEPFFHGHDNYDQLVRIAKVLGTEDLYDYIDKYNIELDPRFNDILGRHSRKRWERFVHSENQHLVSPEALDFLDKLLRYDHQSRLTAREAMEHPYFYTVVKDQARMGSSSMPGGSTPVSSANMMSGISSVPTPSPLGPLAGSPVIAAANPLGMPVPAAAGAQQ

Row | Target | log2 fold change [1] | log2 fold change [2] | log2 fold change [3] | log2 fold change [4] | log2 fold change [5] | log2 fold change [6] | log2 fold change [7] | log2 fold change [8] | log2 fold change [9] | log2 fold change [10] | log2 fold change [11] | log2 fold change [12] | log2 fold change [13] | log2 fold change [14] | log2 fold change [15] | log2 fold change [16] | log2 fold change [17] | log2 fold change [18] | log2 fold change [19] | log2 fold change [20]
1 | CBS (UniProt P35520) | -0.009 (inactive) | 0.011 (inactive) | -0.035 (inactive) | -0.069 (inactive) | -0.021 (inactive) | 0.003 (inactive) | -0.061 (inactive) | -0.03 (inactive) | -0.001 (inactive) | -0.013 (inactive) | -0.225 (active) | -0.05 (inactive) | 0.044 (inactive) | 0.014 (inactive) | -0.073 (inactive) | 0.024 (inactive) | 0.007 (inactive) | 0.011 (inactive) | -0.026 (inactive) | 0.043 (inactive)
2 | CHD3 isoform 3 (UniProt Q12873) | -0.067 (inactive) | -0.312 (inactive) | -0.12 (inactive) | 0.096 (inactive) | -0.029 (inactive) | -0.253 (inactive) | 0.134 (inactive) | -0.024 (inactive) | 0.136 (inactive) | -0.087 (inactive) | -0.137 (inactive) | 0.082 (inactive) | 0.174 (inactive) | 0.097 (inactive) | -0.001 (inactive) | -0.207 (inactive) | 0 (inactive) | -0.051 (inactive) | -0.016 (inactive) | -0.024 (inactive)
3 | CAVIN1 (UniProt Q6NZI2) | -0.065 (inactive) | -0.053 (inactive) | 0.101 (inactive) | 0.159 (inactive) | -0.015 (inactive) | 0.226 (inactive) | 0.098 (inactive) | 0.119 (inactive) | 0.122 (inactive) | 0.034 (inactive) | -0.012 (inactive) | 0.109 (inactive) | 0 (inactive) | 0.15 (inactive) | -0.098 (inactive) | -0.107 (inactive) | -0.1 (inactive) | -0.159 (inactive) | 0.089 (inactive) | -0.094 (inactive)
4 | CHCHD1 (UniProt Q96BP2) | -0.069 (inactive) | 0.059 (inactive) | 0.009 (inactive) | -0.025 (inactive) | 0.132 (inactive) | 0.017 (inactive) | 0.114 (inactive) | 0.04 (inactive) | -0.037 (inactive) | -0.024 (inactive) | 0.037 (inactive) | -0.017 (inactive) | -0.001 (inactive) | 0.082 (inactive) | -0.077 (inactive) | -0.198 (inactive) | -0.042 (inactive) | 0.161 (inactive) | -0.055 (inactive) | -0.193 (inactive)
5 | CBR1 (UniProt P16152) | 0.02 (inactive) | -0.005 (inactive) | -0.098 (inactive) | -0.059 (inactive) | 0.011 (inactive) | -0.041 (inactive) | -0.01 (inactive) | -0.003 (inactive) | -0.024 (inactive) | 0.004 (inactive) | 0 (inactive) | -0.024 (inactive) | 0.071 (inactive) | -0.074 (inactive) | -0.036 (inactive) | 0.001 (inactive) | -0.004 (inactive) | 0.028 (inactive) | 0.037 (inactive) | -0.035 (inactive)
6 | CRKL (UniProt P46109) | -1.42 (active) | 0.003 (inactive) | -0.044 (inactive) | 0.003 (inactive) | -0.01 (inactive) | -0.052 (inactive) | -0.001 (inactive) | 0 (inactive) | 0.016 (inactive) | 0.008 (inactive) | 0.006 (inactive) | 0.002 (inactive) | 0.007 (inactive) | 0.022 (inactive) | -0.036 (inactive) | 0.021 (inactive) | 0 (inactive) | 0.102 (inactive) | -0.012 (inactive) | 0.057 (inactive)
7 | CSNK1D (UniProt P48730) | -0.047 (inactive) | -0.038 (inactive) | 0.063 (inactive) | 0.039 (inactive) | 0.111 (inactive) | 0.045 (inactive) | 0.032 (inactive) | -0.038 (inactive) | 0.06 (inactive) | -0.012 (inactive) | 0.045 (inactive) | 0.153 (inactive) | -0.019 (inactive) | 0.027 (inactive) | -0.016 (inactive) | -0.049 (inactive) | -0.006 (inactive) | -0.009 (inactive) | 0.041 (inactive) | -0.053 (inactive)
8 | COQ9 (UniProt O75208) | -0.009 (inactive) | -0.052 (inactive) | -0.041 (inactive) | -0.045 (inactive) | -0.047 (inactive) | -0.045 (inactive) | 0.001 (inactive) | 0.042 (inactive) | -0.013 (inactive) | -0.016 (inactive) | 0.02 (inactive) | -0.113 (inactive) | -0.017 (inactive) | 0.166 (inactive) | -0.038 (inactive) | -0.013 (inactive) | 0.025 (inactive) | 0.045 (inactive) | 0.043 (inactive) | -0.041 (inactive)
9 | CDC26 (UniProt Q8NHZ8) | 0.032 (inactive) | -0.022 (inactive) | 0.026 (inactive) | 0 (inactive) | -0.032 (inactive) | -0.11 (inactive) | 0.112 (inactive) | -0.013 (inactive) | -0.051 (inactive) | -0.234 (inactive) | -0.031 (inactive) | 0.085 (inactive) | -0.011 (inactive) | -0.053 (inactive) | -0.023 (inactive) | 0 (inactive) | 0.003 (inactive) | -0.017 (inactive) | -0.023 (inactive) | -0.125 (inactive)
10 | C19orf53 (UniProt Q9UNZ5) | -0.069 (inactive) | -0.03 (inactive) | 0.33 (inactive) | 0.129 (inactive) | 0.155 (inactive) | 0.296 (inactive) | 0.257 (inactive) | 0.053 (inactive) | 0.136 (inactive) | 0.036 (inactive) | -0.225 (inactive) | 0.375 (inactive) | 0.042 (inactive) | 0.209 (inactive) | -0.086 (inactive) | -0.067 (inactive) | -0.045 (inactive) | -0.167 (inactive) | 0.184 (inactive) | -0.073 (inactive)
11 | CSNK2A1 (UniProt P68400) | 0.016 (inactive) | 0.059 (inactive) | -0.082 (inactive) | -0.019 (inactive) | 0.263 (active) | -0.113 (inactive) | -0.079 (inactive) | -0.045 (inactive) | -0.038 (inactive) | -0.034 (inactive) | -0.025 (inactive) | 0.03 (inactive) | -0.015 (inactive) | -0.009 (inactive) | -0.073 (inactive) | -0.167 (inactive) | -0.023 (inactive) | 0.066 (inactive) | 0.032 (inactive) | 0.102 (inactive)
12 | CSNK2A2 (UniProt P19784) | 0.029 (inactive) | 0.024 (inactive) | -0.041 (inactive) | -0.042 (inactive) | 0.214 (inactive) | -0.067 (inactive) | -0.123 (inactive) | -0.017 (inactive) | -0.039 (inactive) | -0.052 (inactive) | -0.042 (inactive) | -0.019 (inactive) | -0.003 (inactive) | -0.094 (inactive) | 0.001 (inactive) | -0.177 (inactive) | -0.031 (inactive) | 0.033 (inactive) | 0.02 (inactive) | 0.128 (inactive)
